Structures are written as SMILES.

This assay concerns glycogen synthase kinase-3 (GSK3A per assay name; protocol says GSK3B). The assay is described as follows: GSK3 binders on small-molecule microarrays, primary screen, biochemical, small-molecule microarray, 635 nm fluorescence, GSK3A (AID 1103). Further: the record names both GSK3A and GSK3B. The note with it: small-molecule microarray binding, fluorescence 635 nm; higher = more signal.
`CC(C)C(O)C1C=CC2C(=O)N(C)C(=O)C2N1Nc1ccccc1` (stereo unspecified) returned a composite z-score of 0.686.

For the molecule `Cc1c(NC(=O)/C(C#N)=C/C=C/c2ccc(N(C)C)cc2)c(=O)n(-c2ccccc2)n1C`, the composite z-score amounted to 1.02.

For the molecule `COc1cc(CO)cc(I)c1O[C@H]1C=C(C(=O)NCCO)C[C@@H](N(Cc2ccc(F)cc2)C(=O)C2CCCO2)[C@@H]1O` (stereo partly specified), the composite z-score was determined as 0.1.

As for `O=C1C[C@@](C(=O)NCC(F)(F)F)(c2ccc([N+](=O)[O-])cc2)[C@@H](c2ccc(CO)cc2)N1C1CCCCC1`, the composite z-score amounted to 1.31. `COC(=O)Cn1c(C(=O)N2CCCC2)cc2c1C[C@H]1CN(C(=O)c3ccccc3)[C@@](Cc3ccc(F)cc3)(C(=O)OC)[C@@H]21`: the composite z-score was -0.576. Then `O=C(CS)NCCCCCCNC(=O)[C@H]1C[C@H]2C(=O)N[C@@H](Cc3ccccc3)C(=O)N2[C@H]1c1cccc(OCCO)c1`, with 1.25.

`COc1cc2c(cc1OC)CN(C(=O)[C@H]1[C@@H]3C(=O)O[C@@H](c4ccccc4)[C@@H](c4ccccc4)N3[C@@H](c3ccc(OCCO)cc3)[C@]13C(=O)Nc1ccc(C#CC4(O)CCCCCC4)cc13)CC2` had a composite z-score of 1.31. Then `O=C1O[C@H](c2ccccc2)[C@H](c2ccccc2)N2[C@H]1[C@@H](C(=O)O)[C@]1(C(=O)Nc3ccccc31)[C@H]2c1ccc(O)cc1`, with -0.219; and `CC(=O)N1Cc2ccccc2C[C@]2(N=C(c3ccc(OCCCO)cc3)O[C@@H]2c2ccccc2)C1=O`, with 1.26; and `Cc1ccc(S[C@]2(C(=O)O)CC(=O)N(Cc3ccccc3Cl)[C@@H]2c2ccc(CO)cc2)cc1`, with -0.851. Next, `COc1c(C)cc(-c2cc3c(c(-c4ccccc4)n2)[Si](C(C)C)(C(C)C)OC3)cc1C`: -0.39; `O=C(CCCCCCC(=O)Nc1ccccc1)N/N=C/c1ccccc1`: -0.401; `CCOC(=O)C[C@H]1[C@H](OC(=O)Cc2ccc3c(c2)OCO3)[C@@H](NC(=O)C2CCCCC2)c2cc(OCCCO)ccc2N1C(=O)c1ccc2ccccc2n1`: 0.72. For `O=C(NC1CC1)[C@@H]1c2ccccc2C(=O)N(Cc2ccccc2)[C@H]1c1ccc(CO)cc1`, the composite z-score worked out at 0.714.

`NC(N)=NCc1cn(CCc2c[nH]c3ccccc23)nn1` showed a composite z-score of 1.18. As to `COCCCNC(=O)[C@@]1(Sc2ccc(C)cc2)CC(=O)N(Cc2cc(C(F)(F)F)cc(C(F)(F)F)c2)[C@@H]1c1ccc(CO)cc1`, the composite z-score is -0.257. As to `O=C1O[C@@H](c2ccccc2)[C@@H](c2ccccc2)N2[C@@H](c3ccc(O)cc3)[C@]3(C(=O)Nc4ccc(C#CC5=CCCCC5)cc43)[C@@H](C(=O)N3CCN(c4ncccn4)CC3)[C@H]12`, the composite z-score was determined as 1.28.

As for `COCCOC(=O)N1C(=O)[C@@]2(c3cc(C#CC4=CCCCC4)ccc31)[C@H](c1ccccc1OCCO)N1[C@H](c3ccccc3)[C@H](c3ccccc3)OC(=O)[C@H]1[C@@H]2C(=O)N1CCc2cc(OC)c(OC)cc2C1`, the composite z-score is 1.18. `CC[C@H]1C2=C3C(CC[C@H]4C(OCc5ccc(F)cc5C(F)(F)F)OC[C@](C)([C@@H]34)N(C(=O)OC(C)(C)C)C2)C2COC(=O)OCC21` (stereo partly specified) returned a composite z-score of 0.737.

As for `CO[C@H]1O[C@H](CO)[C@@H](OC(=O)Nc2ccccc2-c2ccccc2)[C@H](OC(=O)Nc2ccc3c(c2)OCO3)[C@@H]1OC(=O)Nc1ccc2c(c1)OCO2`, the composite z-score worked out at 1.34.

As to `COCCCNC(=O)[C@@]1(Sc2ccc(C)cc2)CC(=O)N(C2Cc3ccccc3C2)[C@@H]1c1ccc(CO)cc1I`, the composite z-score was -1.1.

As for `Cc1ccc(S[C@]2(C(=O)NCc3ccccc3)CC(=O)N(C(C)C)[C@@H]2c2ccc(CO)cc2I)cc1`, the composite z-score is -0.687. On to `CC(C)C(O)C1C=CC2C(=O)N(C)C(=O)C2N1N(c1ccccc1)c1ccccc1` (stereo unspecified), for which the composite z-score was -1.5.

In the case of `O=C1OCC=C[C@H]2OC34C=CCN(Cn5nnc6ccccc65)C(=O)[C@H]3N(CCCCCCO)C(=O)[C@@H]4[C@@H]12` (stereo partly specified), the composite z-score turned out to be 0.0986.

`COC(=O)[C@@]1(Cc2ccccc2)[C@H]2c3cc(C(=O)N4CCCC4)n(Cc4cc(F)cc5c4OCOC5)c3C[C@H]2CN1C(=O)c1ccccc1` showed a composite z-score of 0.0232.

`O=C(O)[C@H](Cc1ccccc1)n1cc(-c2ccccn2)nn1` had a composite z-score of 0.507. `CN(C)CCCNC(=O)[C@@]1(c2ccc([N+](=O)[O-])cc2)CC(=O)N(CC23CC4CC(CC(C4)C2)C3)[C@@H]1c1ccc(CO)cc1` showed a composite z-score of 1.32.

In turn, `CCOC(=O)C[C@H]1[C@H](OC(=O)c2ccc(-c3ccccc3)cc2)[C@@H](NC(=O)c2ccc3ccccc3n2)c2cc(OCCCO)ccc2N1C(=O)c1ccccc1` gave a composite z-score of 0.653.

`CCOC(=O)C1=CC[C@@H](c2ccccc2)N(S(=O)(=O)c2ccc(C)cc2)C1` registered a composite z-score of 0.121. Next, `CCOC(=O)[C@H]1C/C=C/C[C@H](C(=O)OCC)C(=O)O[C@H]2[C@@H](OC)O[C@H](CO)[C@@H](OC(=O)Nc3ccc(OC)cc3)[C@@H]2OC1=O`: 1.03.

In turn, `COC(=O)[C@H](Cc1ccccc1)N1CC(/C=C/C2CC2)=C[C@@H]1[C@@H](O)Cc1ccccc1` came in with a composite z-score of 0.837. Molecule `Cc1ccc(F)cc1S(=O)(=O)N[C@@H]1CCN(Cc2ccc(Oc3ccccc3)cc2)C1` registered a composite z-score of -0.632.

In the case of `COCCOC(=O)N1C(=O)[C@@]2(c3cc(C#Cc4ccc(OC)cc4)ccc31)[C@H](C(=O)NC[C@H](O)c1ccccc1)[C@H]1C(=O)O[C@H](c3ccccc3)[C@H](c3ccccc3)N1[C@@H]2c1ccc(O)cc1`, the composite z-score came out at 1.35. Then `CN(C)CCCNC(=O)[C@@H]1c2ccccc2C(=O)N(CC23CC4CC(CC(C4)C2)C3)[C@H]1c1ccc(CO)cc1`, with 0.98. Then `CCOC(=O)[C@@H]1[C@@H]2C(=O)N(CC)C(=O)[C@@H]2C[C@@H]1Sc1ccccc1`, with 0.177; and `CC(C)C(=C=CC[C@@H](O)c1ccccc1OCCO)C[C@@H](O)COCc1ccccc1`, with -0.0582.
